# Screens as filed in PubChem.
# RORgamma inh: blocks mouse ROR gamma transcriptional activity. P51450. Drosophila S2 Gal4-RORgamma UAS-luciferase reporter, 20 h. actives 5.4% (n = 310,000). Potency, µM (highest dose often 53.6 µM), actives largely listed as inhibitors; also: nearly all actives have a fitted effect of over 60% in size
#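 ROR gamma transcriptional activity was tracked as Gal4-UAS luciferase output in stably transfected Drosophila Schneider cells, with compound added 1 hr before 700 uM copper sulfate induction and a 20 hr ambient-temperature incubation.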
# DT40 TDP1 CPT: DT40-hTDP1 cell growth loss with CPT; chicken DT40 Tdp1-/-;hTDP1 cells + 20 nM CPT, ATP luminescence, 48 h; Potency, µM (series often up to 46.2 µM), usual class: inhibitors; actives 12% (n = 420,000); AID 686979; also: nearly all actives have a fitted effect of over 55% in size
#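 Chicken DT40 Tdp1-/- cells stably complemented with human TDP1 were seeded at 400 cells/well in medium containing 20 nM camptothecin, exposed to pin-transferred compounds, and grown at 37 °C for at least 48 hr. Viability was read as ATP luminescence.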
# TDP1 block: TDP1 (human) enzyme inhibition | Potency, µM (highest dose often 130 µM), hits mostly inhibitors | Q9NUW8 | recombinant TDP1, AlphaScreen DNA substrate cleavage | actives 0.28% (n = 350,000); also: nearly all actives have a fitted effect of over 40% in size
# Target sequence (Q9NUW8 whole entry, looked up): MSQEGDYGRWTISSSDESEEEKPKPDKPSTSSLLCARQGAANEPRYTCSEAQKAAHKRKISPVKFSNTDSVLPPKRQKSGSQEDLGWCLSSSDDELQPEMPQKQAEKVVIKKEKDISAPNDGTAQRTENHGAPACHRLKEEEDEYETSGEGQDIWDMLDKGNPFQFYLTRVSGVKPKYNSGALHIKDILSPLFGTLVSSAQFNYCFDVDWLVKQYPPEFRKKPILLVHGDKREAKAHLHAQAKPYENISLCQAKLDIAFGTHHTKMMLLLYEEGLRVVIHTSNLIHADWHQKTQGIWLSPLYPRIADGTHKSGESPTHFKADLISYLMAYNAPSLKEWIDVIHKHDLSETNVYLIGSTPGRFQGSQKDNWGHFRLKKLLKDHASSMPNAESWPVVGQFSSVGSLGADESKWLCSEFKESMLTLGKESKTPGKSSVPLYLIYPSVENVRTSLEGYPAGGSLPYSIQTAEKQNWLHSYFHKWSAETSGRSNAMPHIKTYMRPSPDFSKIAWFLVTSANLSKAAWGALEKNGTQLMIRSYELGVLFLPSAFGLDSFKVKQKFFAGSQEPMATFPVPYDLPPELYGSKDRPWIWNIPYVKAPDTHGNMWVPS
#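 Compounds were preincubated with Tdp1 (1 nM final) for 15 min at room temperature before substrate (15 nM final) started a 5 min reaction; beads (10 ug/ml final) were then added for 10 min before AlphaScreen detection.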
# VP16 counter: counter-screen for ROR gamma inhibitors: Gal4-VP16 reporter. Potency, µM (titrated, usually from 53.6 µM), hits mostly inhibitors. Drosophila S2 Gal4-VP16 UAS-luciferase, luminescence, 20 h. actives 3.5% (n = 310,000);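 also: Gal4-VP16 expression switched on by copper sulfate through the metallothionein promoter; nearly all actives have a fitted effect of over 50% in size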
# TDP1 cell noCPT: qHTS for Inhibitors of human tyrosyl-DNA phosphodiesterase 1 (TDP1): qHTS in cells in absence of CPT; actives 15% (n = 420,000); DT40 Tdp1-/- hTDP1 cells, no CPT, ATP luminescence, 48 h; Potency, µM (top dose mostly 46.2 µM), usual class: inhibitors; AID 686978, 2013; also: nearly all actives have a fitted effect of over 55% in size
#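 Camptothecin absent (DMSO only). Human TDP1-complemented DT40 knockout cells, 400 cells/well, 37 °C for minimum 48 hr; ATP measured via CellTiter-Glo, 30 min dark incubation, luminescence.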
# Numbers stand for hits; n = inactive; u = inconclusive; x = no result given; [ ] = remark or other dose. The list is not random: actives were taken first. Their share in the collection is about 19%. Calls follow the shape of the dose curve; as a rule, active = well fitted curve in the direction sought with a large enough effect; inconclusive = small, poorly fitted or top-dose-only effect, or another doubt; inactive = no such curve, though single readings can be large; an effect the other way counts as inactive or inconclusive.
SMILES,RORgamma inh,DT40 TDP1 CPT,TDP1 block,VP16 counter,TDP1 cell noCPT
COc1ccc(OC)c(CN(CCCN2CCOCC2)C(=O)Nc2ccccc2)c1,n,n,n,n,n
O=C(C1CC(=O)N(c2ccc(Cl)cc2)C1)N1CCC(c2nc3ccccc3[nH]2)CC1 (configuration not stated),x,u,n,x,u
CCCn1c(NC(=O)C2COc3ccccc3O2)nc2ccccc21 (configuration not stated),1.4µM,18µM,n,1.4µM,18µM
O=C(Cn1cc(SCc2ccc(Br)cc2)c2ccccc21)N1CCCCC1,x,u,n,x,16µM
O=C(O)COc1ccccc1/C=N/NC(=O)c1cc(-c2ccccc2)nc2ccccc12,n,n,n,n,n
COc1ccc(CNc2ncnc3ccc(-c4ccc(N(C)C)cc4)cc23)c(OC)c1,u,23µM,x,n,u
Cc1ccc(C)c(N2CCN(Cc3csc(C)c3)CC2)c1,x,u,n,x,23µM
Cc1nc2ncnn2c(N2CCC(C(=O)NC3CCCC3)CC2)c1Cc1ccccc1,n,n,n,n,n
C=C[C@H]1C(C(=O)OCC)=CC[C@@H](c2ccccc2)N1S(=O)(=O)c1ccc(C)cc1,x,23µM,x,x,21µM
CC(=O)N1CCN(c2ccccc2NC(=O)c2cc(Br)ccc2Cl)CC1,n,n,n,n,u
CCC(=O)C1=C(c2ccc(Cl)cc2)N(C(=O)CC)n2c(C)nnc2S1,x,8.2µM,n,x,7.3µM
COc1ccccc1CNc1ncncc1-c1ccc(C(=O)N(C)C)cc1,n,n,x,n,n
C[C@@H](CN1C(=O)C(=O)NC[C@@H]1Cc1ccc(O)cc1)NC(=O)Cc1ccccc1,n,n,x,n,n
C=C1SC(Nc2c(C)cccc2C)=NC12CCCCC2,3.98µM,u,n,2.24µM,u
COc1ccc(N2C(=O)/C(=C/c3ccc([N+](=O)[O-])cc3)N=C2C)cc1,n,n,n,n,u
O=C(/C=C/Nc1ccccc1F)c1ccc(Br)cc1,10µM,n,n,u,n
Cc1noc(NS(=O)(=O)c2ccc(N3Cc4ccccc4C3=O)cc2)c1C,n,n,n,n,n
COc1ccc(NC(=O)C(=O)NCCc2csc3nc(-c4ccccc4C)nn23)cc1,x,u,n,x,u
CCOC(=O)C1=C(CNCCc2ccc(Cl)cc2)NC(=O)NC1c1ccc2c(c1)OCO2 (configuration not stated),n,u,n,n,u
N/C(=N\OC(=O)c1ccc(Cl)cc1Cl)c1ccncc1,n,n,x,n,n
CCn1c(=O)c2cc(C(=O)NCCc3cc(OC)ccc3OC)sc2c2ccccc21,x,n,n,x,8.2µM
Cc1cc(Oc2ccccc2)nc(NCc2ccccc2)n1,n,12µM,n,n,21µM
Cc1cc(N/C=C\c2nnnn2-c2ccc(F)cc2)no1,n,n,n,n,n
CC1Cc2cc(S(=O)(=O)N3CCC(C(=O)Nc4ccccn4)CC3)ccc2N1C(=O)C1CCC1 (configuration not stated),n,18µM,n,n,21µM
COc1ccc(-c2csc3ncnc(N4CCN(S(=O)(=O)c5cccc(Br)c5)CC4)c23)cc1,x,23µM,n,x,9.2µM
SMILES,RORgamma inh,DT40 TDP1 CPT,TDP1 block,VP16 counter,TDP1 cell noCPT
Cc1sc(NC(=O)c2cccs2)nc1-c1ccccc1,u,23µM,n,n,u
COc1cc(OC)c(OC)cc1/C=N/NC(=O)c1ccc2nc[nH]c2c1,n,n,n,n,n
Cc1cc(NC(=O)CCC(=O)N(Cc2cccs2)C(C(=O)NC2CCCC2)c2ccncc2)no1 (configuration not stated),n,n,n,n,n
COc1ccc(Nc2ncnc3sc(-c4ccccc4)cc23)cc1,n,n,n,n,u
O=C(CNCc1ccc(Cl)cc1)Nc1ccc(C(=O)N2CCCCC2)cc1,n,n,n,n,n
Cc1cc(C)cc(NC(=O)CC(C)n2nc(C)cc2C)c1 (configuration not stated),x,20.6µM,n,x,u
Cn1c(=O)c(=O)n(C)c2cc(N3CCOCC3)c(NS(=O)(=O)c3ccc(Cl)cc3)cc21,x,u,n,x,u
O=C(Cn1cnc2cc([N+](=O)[O-])ccc2c1=O)Nc1ccccc1-c1ccccc1,n,23µM,n,n,u
Cc1nn(CC(=O)NCc2ccc(C(=O)O)cc2)c(C)c1[N+](=O)[O-],n,n,n,n,n
COc1ccc(Cl)cc1NC(=O)C1CSC(c2ccncc2)=N1 (configuration not stated),n,20.6µM,n,u,u
Cc1nnc(SCc2ccccc2Cl)c2cc3occc3n12,x,u,n,x,16.4µM
COc1ccc([C@@H]2[C@@H]3C(=O)N(C(C)(C)C)C(=O)[C@@H]3[C@]3(CC(C)C)C(=O)N(c4ccc(C(F)(F)F)cc4)C(=O)N23)cc1,n,n,x,n,u
O=C(Oc1ccc(Br)cc1C(=S)N1CCCCC1)c1cc([N+](=O)[O-])cc([N+](=O)[O-])c1,17.8µM,u,n,n,u
O=C(NCc1ccc(Cl)cc1)C1(c2cccs2)CCOCC1,x,u,n,x,u
CC1=CC(C)(C)N(C(=O)CSc2nnc(-c3ccc(C)cc3)o2)c2ccc(C)cc21,n,u,n,n,18µM
N#CCCN1CCN(S(=O)(=O)c2ccc(C3CCCCC3)cc2)CC1,x,13µM,n,x,n
CCN(CC(=O)NCCc1ccc(S(N)(=O)=O)cc1)Cc1nc2ccccc2c(=O)[nH]1,6.31µM,20.6µM,n,20µM,u
O=C(Nc1ccccc1)Nn1cnnc1,n,n,x,n,n
Cc1[nH]c2ccccc2c1/C=N/NC(=O)c1cc(-c2ccncc2)nc2ccccc12,n,5.8µM,n,n,5.2µM
C=CCNC(=S)Nc1ccc(Cl)cc1,16µM,u,n,u,u
C#CCn1c(=O)cc(C)c2ccccc21,n,n,n,n[10 µM],n
COCc1c(C(=O)NCCOc2ccc(Cl)cc2)oc2ccccc12,x,26µM,n,x,23µM
CC(C)c1ccc(-c2noc(SCC(=O)N3CCCCC3C)n2)cc1 (configuration not stated),x,u,n,x,14.6µM
O=C(O)c1ccccc1S(=O)CCO (configuration not stated),n,n,n,n,n
